{"source": "the supplement of paper PMC3334620", "note": "Over roughly 33,000 sequences, “E-score (-0.5 to 0.5)” has its median near -0.016; the highest 2% begin near 0.31. This excerpt belongs to a sample that is enriched for the highest values.", "data": [{"molecular_target": "Cst6 (UniProt P40535)", "sequence (P40535 whole entry, the tested form may be a part)": "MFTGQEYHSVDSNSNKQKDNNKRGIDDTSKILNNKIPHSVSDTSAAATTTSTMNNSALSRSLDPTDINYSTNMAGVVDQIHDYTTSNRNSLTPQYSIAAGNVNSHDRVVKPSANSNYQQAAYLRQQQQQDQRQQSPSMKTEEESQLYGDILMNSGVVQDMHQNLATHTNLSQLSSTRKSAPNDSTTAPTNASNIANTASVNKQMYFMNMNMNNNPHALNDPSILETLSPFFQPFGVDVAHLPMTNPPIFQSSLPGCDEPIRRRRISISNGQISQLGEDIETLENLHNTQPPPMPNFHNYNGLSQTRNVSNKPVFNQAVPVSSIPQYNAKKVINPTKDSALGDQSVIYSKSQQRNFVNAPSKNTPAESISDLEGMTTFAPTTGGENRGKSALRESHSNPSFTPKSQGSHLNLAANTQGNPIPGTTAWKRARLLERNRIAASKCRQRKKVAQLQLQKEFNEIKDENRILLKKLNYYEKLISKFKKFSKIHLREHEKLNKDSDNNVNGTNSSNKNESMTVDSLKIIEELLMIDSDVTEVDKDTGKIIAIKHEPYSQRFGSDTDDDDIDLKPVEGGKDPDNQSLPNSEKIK", "experiment": "PBM E-score (8-mer binding enrichment) (E-score (-0.5 to 0.5)); higher = stronger / more preferred TF binding", "conditions": "protein concentration: 200 nM; construct: GST-DNA-binding domain", "in_short": "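For each ungapped eight-base word taken together with its reverse complement, the Universal PBM Analysis Suite assigned an E-score. Binding data came from GST-tagged yeast transcription factors, applied at about 100-200 nM, on universal all-10-mer Agilent arrays made double-stranded by primer extension. Fluorescent anti-GST marked bound protein, and scans were normalised with masliner.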", "values": [{"sequence": "ATATAAAG", "PBM E-score": 0.17}, {"sequence": "ATAATGAT", "PBM E-score": 0.334}, {"sequence": "AACTAAGG", "PBM E-score": 0.0828}, {"sequence": "GTATGTCA", "PBM E-score": 0.422}, {"sequence": "ACGGGACG", "PBM E-score": -0.0627}, {"sequence": "ATACAGAC", "PBM E-score": 0.128}, {"sequence": "TAATGATA", "PBM E-score": 0.387}, {"sequence": "ACTGATGA", "PBM E-score": 0.173}, {"sequence": "GGGTGACC", "PBM E-score": -0.0338}, {"sequence": "ACACTTAA", "PBM E-score": 0.105}, {"sequence": "GCATCAGA", "PBM E-score": 0.159}, {"sequence": "ATCACCGA", "PBM E-score": 0.212}, {"sequence": "AGTACGTC", "PBM E-score": 0.205}, {"sequence": "AATTATCT", "PBM E-score": 0.161}, {"sequence": "CGACGCCA", "PBM E-score": 0.00886}, {"sequence": "GGAGGTAA", "PBM E-score": -0.0533}, {"sequence": "CCGTAAGG", "PBM E-score": -0.113}, {"sequence": "ATGATGCA", "PBM E-score": 0.362}, {"sequence": "AGATGTAA", "PBM E-score": 0.27}, {"sequence": "CATATATC", "PBM E-score": 0.121}]}]}
